Bioassay records (PubChem BioAssay)
This is a sample that favours compounds with a hit; in the whole collection about 2.2% have one here.
aSyn yeast inh – qHTS of alpha-syn Inhibitors. 0.14% of 370,000 active. Yeast expressing alpha-synuclein, growth rescue, BacTiter-Glo, 24 h. Potency, µM (doses to about 46.1 µM), for the others: at the top dose growth rescue (activation), most hits filed as activators. AID 652106, 2013; also: % of control where 0% means no effect; nearly all actives have a fitted effect of over 65% in size
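Readout is rescue of growth in alpha-synuclein-expressing yeast, so inhibitors of toxicity appear as activators. Growth after 24 hr at 30 deg C in galactose medium is quantified by luminescence.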
Mito fusion act – qHTS Assay for Small Molecule Inhibitors of Mitochondrial Division or Activators of Mitochondrial Fusion | S. cerevisiae fusion-defective mutant growth rescue, CellTiterGlo 48 h | Potency, µM (top dose mostly 46.1 µM), for the others: at the top dose growth rescue (activation), actives largely listed as activators | 0.23% of 320,000 active; also: % of control where 0% means no effect; nearly all actives have a fitted effect of over 45% in size
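S. cerevisiae fusion-defective temperature-sensitive mutants (e.g. fzo1-1, mgm1-5) grown 48 h at 37C in YPEG (ethanol/glycerol non-fermentable) medium with 23 nl compound per well; growth rescue read as CellTiterGlo luminescence.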
TDP-43 yeast inh – qHTS of TDP-43 Inhibitors; Potency, µM (highest dose often 46.1 µM), for inactives: at the highest dose growth rescue (activation), actives largely listed as activators; 1.8% of 410,000 active; TDP-43 expressing yeast growth rescue, BacTiter-Glo, 24 h; also: % of control where 0% means no effect; nearly all actives have a fitted effect of over 50% in size
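Readout is BacTiter-Glo luminescence of cell growth, so inhibitors register as activators. TDP-43-expressing yeast at OD600=0.02 in galactose medium, after raffinose pregrowth to mid-log, were incubated with compound for 24 hr at 30 deg C.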
FUS suppressor – qHTS for Suppressors of FUS Proteinopathy: Primary screen using FUS-linked yeast assay; 0.24% of 390,000 active; S. cerevisiae FUS-expressing, growth rescue, OD600, 24 h; Potency, µM (titrated, usually from 76.6 µM), actives largely listed as activators;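 also: plate controls were DMSO vehicle for no effect and reference control for full effect; nearly all actives have a fitted effect of over 55% in size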
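Yeast expressing FUS under galactose induction, OD 0.005 in 2% galactose medium; compounds in a dilution series, 24 h at 30C. Growth rescue by absorbance at 600 nm; CP55940 positive control, DMSO negative.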
Abeta yeast res – qHTS for compounds that reverse cellular toxicity of Amyloid beta (A-beta) peptide in yeast: Primary Screen; 0.063% of 410,000 active; yeast expressing A-beta42, growth rescue, OD600, 48 h; response scale: 0% DMSO, 100% iron-clioquinol control; Potency, µM (titrated, usually from 46.1 µM), most hits filed as activators; AID 1347071, 2019; also: nearly all actives have a fitted effect of over 55% in size
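Yeast growth medium received pinned compounds, then yeast cells expressing toxic A-beta were added; plates incubated at 30 C for 48 hr. Growth read as absorbance at 600 nm, normalized to DMSO and equimolar FeCl3 plus clioquinol controls.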
The depositor's hits bear a star; i = inactive; ? = inconclusive; / = no result shown; ! = not active in a repeat. Calls follow the shape of the dose curve; as a rule, active = well fitted curve in the direction sought with a large enough effect; inconclusive = small, poorly fitted or top-dose-only effect, or another doubt; inactive = no such curve, though single readings can be large; an effect the other way counts as inactive or inconclusive. Potency is read from the fitted curve at half-maximal effect.

SMILES	aSyn yeast inh	Mito fusion act	TDP-43 yeast inh	FUS suppressor	Abeta yeast res
CCCCCCCCN1C(=O)[C@H](CC(=O)N2CCCCC2)C[C@@]2(C(=O)OCC)CCCC=C12	?	/	-42.1%	?	i
O=S(=O)(c1ccccc1C(F)(F)F)N1CCN(c2ncnc3sccc23)CC1	19.8%	/	12.6µM*	i	i
COC(=O)C1=C(c2ccc(OC(F)(F)F)cc2)C[C@@H]2CC[C@H]1N2C(=O)NC1Cc2ccccc2C1	1.0%	?	35.5µM*	?	i
Cc1cccc(OCCn2cccc2/C=C2/C(=O)NC(=O)N(Cc3ccco3)C2=O)c1	3.9%	-8.8%	0.8%	i	i
C[C@]12CC[C@H](O)C[C@@H]1CC[C@@H]1[C@@H]2CC[C@]2(C)[C@@H](C(=O)O)C[C@@H]12	-6.9%	4.5%	?	i	i
COC(=O)C1=C(c2ccc(OC(F)(F)F)cc2)C[C@@H]2CC[C@H]1N2C(=O)NCc1ccc(F)cc1	12.4%	?	12.6µM*	i	i
Oc1ccc(Cl)cc1Cc1ccccc1	-9.5%	/	14.1µM*	i	i
CCOc1ccc(-c2nc(CSCC(=O)NCCc3ccc(OCC)c(OCC)c3)c(C)o2)cc1	/	/	?	i	i
CC(=O)[C@H]1CC[C@H]2[C@@H]3CCC4=CC(=O)CC[C@]4(C)[C@H]3CC[C@]12C	11.3%	18.4µM*!	35.5µM*	i	i
COc1cccc(CNC(=O)c2cc3c(-c4ccccc4F)nn(C)c3s2)c1	/	/	?	?	i
C[C@]12CCC3C(CC[C@H]4C[C@@H](O)CC[C@]34C)[C@H]1CC[C@H]2O (some centres undefined)	-1.3%	/	20.4%	i	i
C=CCOC(Cn1ccnc1)c1ccc(Cl)cc1Cl (centres undefined)	?	25.1µM*	11.2µM*	i	i
COC(=O)C1=C(c2ccccc2OCc2ccccc2)C[C@@H]2CC[C@H]1N2C(=O)NCc1ccc(Cl)cc1	12.8%	?	?	31.6µM*	i
COc1cc(C(=O)NCCSc2c(-c3ccccc3)[nH]c3ccccc23)cc(OC)c1OC	/	/	?	?	i
O=[N+]([O-])c1ccc2c(c1)Cc1cc(O)ccc1-2	1.2%	/	3.55µM*	/	i
COC(=O)C1=C(c2ccc(OC(F)(F)F)cc2)C[C@@H]2CC[C@H]1N2C(=O)NCCNC(C)=O	-7.8%	-3.1%	7.7%	i	i
Nc1ccc2cc(Br)ccc2c1	8.0%	-2.7%	35.5µM*	i	i
C[C@H]1CC[C@@]2(C)[C@@H](CC[C@@H]3[C@@H]2CC[C@]2(C)[C@@H](O)CC[C@@H]32)C1	?	12.6µM*	23.5%	i	i
CC1=CC2OC3CC4OC(=O)C=CC=CC(=O)OCCC(C)C(O)C(=O)OCC2(CC1O)C4(C)C31CO1 (centres undefined)	?	/	12.6µM*	/	i
COc1ccc(S(=O)(=O)N(C)C[C@H]2OCCCC[C@@H](C)Oc3ccc(N(C)C)cc3C(=O)N([C@H](C)CO)C[C@@H]2C)cc1	-0.8%	/	8.6%	i	i
CCOC(=O)c1c(-n2c(C)cc(C=C3C(=O)NC(=S)NC3=O)c2C)sc2c1CCCC2	-31.3%	9.1%	17.8µM*	i	i
Oc1ccc(Cl)cc1Cc1cc(Cl)ccc1O	-54.2%	-18.9%	?	i	?
c1ccc(N2CCN(c3ncnc4c3nc3n4CCCCC3)CC2)cc1	/	/	14.1µM*	i	i
COc1ccc2nc(N3CCN(C(=O)CS(=O)(=O)c4ccc(C)cc4)CC3)sc2c1	/	/	12.6µM*	i	i
COc1ccc(C=C2C(=O)NC(=S)NC2=O)cc1OC	-11.2%	/	-13.8%	i	i
SMILES	aSyn yeast inh	Mito fusion act	TDP-43 yeast inh	FUS suppressor	Abeta yeast res
COC(=O)C1=C(c2ccc3ccccc3c2)C[C@@H]2CC[C@H]1N2C(=O)N1CCC(C)CC1	-0.6%	11.6%	25.1µM*	i	i
CCOC(=O)CNC(=O)CNC(=O)C(Cc1ccc(N(CCCl)CCCl)cc1)NC(C)=O (centres undefined)	0.4%	-1.9%	21.7%	i	i
NCC(=O)c1ccc2ccccc2c1	-1.9%	/	/	/	/
O=c1[nH]c(=O)n(Cc2ccc(F)cc2)c(O)c1C=Nc1ccc(Cl)cc1	-1.1%	-5.4%	-20.2%	i	i
CSc1ncc(C(=O)Nc2ccc(Cl)cc2C(=O)c2ccccc2)c(C)n1	/	/	16.6%	i	i
O=[N+]([O-])c1cccc(O)c1	3.6%	-2.6%	?	i	i
C[C@@H]1CCC2[C@@H](C)C(=O)O[C@@H]3OC4(C)CCC1[C@@]23OO4 (some centres undefined)	-0.3%	/	7.94µM*	i	i
CC1=CC2/C=C(\C)CCC(O)C(O)/C=C/C(=O)C23C(=O)NC(CC(C)C)C3C1C (centres undefined)	2.9%	-6.5%	-3.6%	i	i
Cc1nc(-c2cccc(CN(C)C(=O)Oc3ccc([N+](=O)[O-])cc3)c2)no1	-17.8%	/	12.6µM*	i	i
O=C1NCN(c2ccccc2)C12CCN(C(c1cc3ccccc3o1)c1nnnn1C1CCCCC1)CC2 (centres undefined)	17.3%	/	26.4%	11.2µM*	i
Cc1cccc(OCCn2c(=O)oc3ccc(C)cc32)c1	1.1%	18.7%	14.1µM*	i	i
Nc1cccc(N=Cc2c(O)n(Cc3ccc(F)cc3)c(=O)[nH]c2=O)c1	-1.3%	-2.4%	7.5%	11.2µM*	i
CC(C)[C@@]1(NC(=O)[C@@H]2C=C3c4cccc5[nH]cc(c45)C[C@H]3N(C)C2)O[C@@]2(O)[C@@H]3CCCN3C(=O)[C@H](Cc3ccccc3)N2C1=O	/	-2.4%	/	/	/
O=C1NC(=O)C(=Cc2ccc(Oc3ccc([N+](=O)[O-])cc3)cc2)C(=O)N1	-1.4%	2.1%	15.8µM*	i	i
COC(=O)C1=C(c2ccccc2OCc2ccccc2)C[C@@H]2CC[C@H]1N2C(=O)NCc1ccc(OC)c(OC)c1	-9.4%	19.6%	28.8%	?	i
Nc1ccc(Br)cc1	0.4%	/	-14.4%	i	i
COC(=O)C1=C(c2ccc(F)cc2OCc2ccccc2)C[C@@H]2CC[C@H]1N2C(=O)NCc1ccc(OC)cc1	6.5%	?	?	i	i
